# Values joined by “and” are separate entries in the source; they are usually repeats but may differ in a detail not shown here. Equal entries are not always repeated. Compounds without any hit were thinned out: in the full panel of roughly 83,000, 20% have a hit.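 Treatment: one concentration, 48 hours, 96-well format. Scoring: percent growth, with anything below 10 considered active.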 Active and inactive are the calls of the source.
# Test system: MDA-MB-468 breast
# Assay: NCI-60 one-dose screen, 48 h (100 = growth as untreated, 0 = no growth, -100 = all killed)
# Settings: 10 µM unless noted
row,SMILES,growth
1,C/C(=C\c1ccn(-c2ccc(N)cc2C(F)(F)F)n1)[C@@H]1C[C@@H]2O[C@]2(C)CCC[C@H](C)[C@H](O)[C@@H](C)C(=O)C(C)(C)[C@@H](O)CC(=O)O1,28.6% (inactive)
2,CC(C)c1cccc(C(C)C)c1O,101% (inactive) and 94.3% (inactive)
3,CC(=O)OC1C(OC/C2=C/C3[C@@H](C(C)C)CC=C(C)[C@@H]3CC(OC(=O)/C=C/c3cn(C)cn3)[C@]3(C)C=C[C@@]2(O)O3)OCC(O)C1O (stereo not given in full),-19.2% (active)
4,COC(=O)[C@@H](C)C[C@H](Cc1ccccc1)NC(=O)c1nc([C@@H](C[C@H](C(C)C)N(C)C(=O)[C@@H](NC(=O)[C@H]2C[C@H](O)CCN2C)C(C)C)OC(C)=O)sc1C(C)C,-0.0807% (active)
5,CC(=O)O[C@H]1C(=O)[C@@]2(C)[C@H]([C@H](OC(=O)c3ccccc3)[C@]3(O)C[C@H](OC(=O)[C@H](OC(=O)OC[C@@H]4COC(C)(C)O4)[C@@H](NC(=O)c4ccccc4)c4ccccc4)C(C)=C1C3(C)C)[C@]1(OC(C)=O)CO[C@@H]1C[C@@H]2O,-7.94% (active)
6,O1[As]2O[As]3O[As]1O[As](O2)O3,-63.2% (active)
7,CC(C)(N)Cc1ccccc1,114% (inactive)
8,CCC(=O)OC1CCn2c1nc1c2C(=O)C(C)=C(N2CC2)C1=O (stereo not given),44.3% (inactive)
9,C[CH2][Hg][S]c1ccccc1C(=O)O,-86.6% (active)
10,CCOC(=O)C1C(C=C(C)C)C1(C)C (stereo not given),107% (inactive)
11,C/C=C/CC(C)C(O)[C@H](NC(=O)[C@@H]1CCCN1C(=O)C(C)(C)NC(=O)CCCCCCCCC)C(=O)N[C@@](C)(CC)C(=O)N[C@@H](CCC(N)=O)C(=O)N[C@H](CCC(N)=O)C(=O)NC(C)(C)C(=O)NC(C)(C)C(=O)N[C@@H](CCC(N)=O)C(=O)N[C@H](CC(C)C)C(=O)N[C@H](CO)CC(C)C (stereo not given in full),-53.4% (active) and 16.1% (inactive)
12,O=C1NC(=S)NC(=O)C1=Cc1ccccc1,117% (inactive)
13,CCOC(=O)c1c(C)n(Cc2ccccc2)c2cc(CN(C)C)c(O)cc12,73.9% (inactive)
14,COC(=O)C12C3C4C1C1C2C3C41NC(=O)c1csc([C@@H](C[C@H](C(C)C)N(C)C(=O)[C@@H](NC(=O)[C@H]2CCCCN2C)C2CC2)OC(C)=O)n1 (stereo not given in full),29.6% (inactive)
15,CC1(C)N=C(N)N=C(N)N1c1cccc(C(=O)Nc2cccc(S(=O)(=O)F)c2)c1,94.6% (inactive)
16,Oc1c(Br)cc(Br)cc1Br.[Cu+2],102% (inactive)
17,CCC[CH2][Sn]([CH2]CCC)([CH2]CCC)[O]C(=O)c1ccc(Cl)cc1Cl,-80.7% (active)
18,CCOP(=O)(NC)OCC,94.2% (inactive)
19,C[C@]12CC[C@@H](OC(=O)N(CCCl)N=O)C[C@@H]1CC[C@@H]1[C@@H]2CC[C@]2(C)C(=O)CC[C@@H]12,-31.4% (active)
20,C/C(Cc1ccc(Cl)cc1)=C(\c1ccc(OCCN2CCOCC2)cc1)c1ccc(OC(=O)Cc2ccccc2)cc1,88.7% (inactive)
21,O=[N+]([O-])CC(O)C(Cl)(Cl)Cl (stereo not given),102% (inactive)
22,O=C1CN2CCC1CC2,104% (inactive)
23,O=C1C2CC=CCC2C(=O)N1SC(Cl)(Cl)Cl (stereo not given),103% (inactive)
24,CC/C(=C/c1ccc(OC)cc1)[N+](=O)[O-],-56.6% (active)
25,N#CCN(CC#N)[N+](=O)[O-],112% (inactive)

# Source: PubChem BioAssay (NCI)
